Measurements taken from ChEMBL document CHEMBL1201862, “PubChem BioAssay data set” (2004).
Screen size: about 400,000 compounds; about 2,100 (0.53%) were called active. Not shown: some 14% with an inconclusive outcome. How the calls were made is not given here. This excerpt belongs to a sample that is enriched for actives.

What follows are compounds tested against Ataxin-2 (Homo sapiens) (UniProt Q99700) (assay: qHTS for Inhibitors of ATXN expression.).
Assay type: functional

Ataxin-2 (Homo sapiens), sequence (Q99700 whole entry): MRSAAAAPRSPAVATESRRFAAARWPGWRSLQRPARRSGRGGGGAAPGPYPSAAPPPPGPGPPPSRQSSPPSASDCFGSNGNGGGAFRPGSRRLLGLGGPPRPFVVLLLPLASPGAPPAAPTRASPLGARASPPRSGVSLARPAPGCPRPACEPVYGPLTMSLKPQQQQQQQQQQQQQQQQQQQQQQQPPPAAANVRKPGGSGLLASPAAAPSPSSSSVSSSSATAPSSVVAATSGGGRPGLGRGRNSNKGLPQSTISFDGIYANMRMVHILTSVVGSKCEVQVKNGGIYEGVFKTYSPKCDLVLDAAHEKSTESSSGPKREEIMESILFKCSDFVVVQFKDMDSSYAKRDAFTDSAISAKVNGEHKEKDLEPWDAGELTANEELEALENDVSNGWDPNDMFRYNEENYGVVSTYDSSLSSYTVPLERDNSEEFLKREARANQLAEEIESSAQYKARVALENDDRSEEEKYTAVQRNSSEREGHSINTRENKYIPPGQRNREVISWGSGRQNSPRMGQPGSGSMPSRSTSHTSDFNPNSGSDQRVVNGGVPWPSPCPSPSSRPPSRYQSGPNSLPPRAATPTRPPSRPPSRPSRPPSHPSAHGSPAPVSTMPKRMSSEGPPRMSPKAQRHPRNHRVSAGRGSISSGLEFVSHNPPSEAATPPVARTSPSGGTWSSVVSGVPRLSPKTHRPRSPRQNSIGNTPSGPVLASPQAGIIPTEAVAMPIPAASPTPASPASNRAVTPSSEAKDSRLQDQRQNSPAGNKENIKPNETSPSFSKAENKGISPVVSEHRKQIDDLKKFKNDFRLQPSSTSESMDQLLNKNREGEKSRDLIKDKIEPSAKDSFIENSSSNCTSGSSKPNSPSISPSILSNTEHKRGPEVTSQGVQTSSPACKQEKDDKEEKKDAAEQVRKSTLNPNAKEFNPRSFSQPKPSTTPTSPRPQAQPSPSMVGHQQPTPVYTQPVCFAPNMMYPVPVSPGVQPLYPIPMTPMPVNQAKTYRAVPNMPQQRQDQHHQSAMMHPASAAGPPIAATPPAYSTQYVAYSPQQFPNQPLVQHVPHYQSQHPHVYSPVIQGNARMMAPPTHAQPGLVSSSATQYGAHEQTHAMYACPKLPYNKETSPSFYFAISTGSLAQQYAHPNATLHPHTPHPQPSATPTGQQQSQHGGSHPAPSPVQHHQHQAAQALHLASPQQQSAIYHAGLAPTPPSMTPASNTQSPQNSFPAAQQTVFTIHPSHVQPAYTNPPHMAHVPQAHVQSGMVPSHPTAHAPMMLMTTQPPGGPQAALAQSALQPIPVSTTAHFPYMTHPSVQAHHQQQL

Row | Structure (SMILES) | Potency
1 | CS(=O)(=O)c1cnc2c(-c3ccsc3)cnn2c1N | inactive
2 | Nc1nnc(SCC(=O)NNC(=O)c2ccc([N+](=O)[O-])cc2)s1 | inactive
3 | O=C(/C=C/Sc1ccccc1)c1ccccc1 | 15.8 µM (active)
4 | CC1CCN(c2ccc3c(c2)S(=O)(=O)c2cccc(C(=O)NCc4cccc(F)c4)c2C3=O)CC1 | inactive
5 | CCn1nc(NC(C)=O)c2cc3ccc(C)cc3nc21 | inactive
6 | CC[N+]1(C)CCC(O)(/C=C/c2ccccc2)C(C(=O)/C=C/c2ccccc2)C1 (configuration not stated) | 10.6 µM (active)
7 | Cc1cc2c(cc1C)C(=O)C(=O)N2 | inactive
8 | C(=Cc1c[nH]c2ccccc12)c1ccc2ccccc2n1 | inactive
9 | N#Cc1c(N)n(CCOC(=O)c2ccc(Cl)cc2)c2nc3ccccc3nc12 | inactive
10 | Cc1ccc(CSc2nnc(SCC(=O)N/N=C/c3c[nH]c4ccccc34)s2)cc1 | 5.97 µM (active)
11 | CN(C)c1nc(NCc2ccccc2)nc(N/N=C/c2ccc(Cl)cc2Cl)n1 | inactive
12 | Cc1c(N(C(=O)Cc2cccs2)C2(C(=O)NC3CCCC3)CCCCC2)c(=O)n(-c2ccccc2)n1C | inactive
13 | CC(=O)c1sc2nsc(SCCN3CCOCC3)c2c1N | inactive
14 | Cc1cccc2c(C(=O)O)c3cccc(C)c3nc12 | inactive
15 | Cc1ccc(Cn2nc(C)c(NC(=O)CSc3nc4c(c(C(F)(F)F)n3)CCc3ccccc3-4)c2C)cc1 | 20 µM (active)
16 | Cc1cccn2c(=O)c3cc(C(=O)NCC4CCCO4)c(=N)n(C4CCCCC4)c3nc12 (configuration not stated) | inactive
17 | CC(=O)Cn1c(=O)oc2ccccc21 | inactive
18 | Oc1nncc2c3ccccc3n(Cc3cccc(Cl)c3)c12 | inactive
19 | Cc1ccc([C@H]2C[C@@H](O)[C@H](n3cc(-c4ccc(F)cc4)nn3)CN2C(=O)C2CCCCC2)cc1 | 22.4 µM (active)
20 | Cc1ccc(SSc2cc(C)ccc2N)c(N)c1 | 17.8 µM (active)
21 | Cc1cccc(C(=O)/N=c2/c(C#N)cc3c(=O)n4cccc(C)c4nc3n2Cc2ccco2)c1 | inactive
22 | O=C(NC1CC1)c1cccc(S(=O)(=O)N2CCOCC2)c1 | inactive
23 | CCC(C)N1C(=O)S/C(=C/c2ccc(N3CCOCC3)cc2C)C1=O (configuration not stated) | inactive

Row | Structure (SMILES) | Potency
24 | CCCC(=O)n1nc(-c2ccc(C)cc2)nc1NCc1ccco1 | inactive
25 | COC(=O)[C@@]1(Cc2ccc(F)cc2)[C@H]2c3cc(C(=O)N4CCCC4)n(CC4CC4)c3C[C@H]2CN1C(=O)c1ccccc1 | 39.8 µM (active)
26 | Cc1ccc(Cc2c(-c3ccccc3)nc3cc(C)ccn23)cc1 | 22.4 µM (active)
27 | Cc1cccn2c(=O)c3cc(C(=O)NCc4ccco4)c(=N)n(C4CCCCC4)c3nc12 | inactive
28 | CCCCN1CCc2c1nc1ccc(Br)cc1c2N | 31.6 µM (active)
29 | C[C@@H]1CN([C@@H](C)CO)C(=O)c2cccc(NC(=O)C3CCCCC3)c2O[C@@H]1CN(C)Cc1ccc(Cl)c(Cl)c1 | 35.5 µM (active)
30 | O=C1C=C(Nc2cccnc2)c2ccccc2C1=O | 39.8 µM (active)
31 | CCN(CC)c1ccc2c(C)c(CN3CCOCC3)c(=O)oc2c1 | inactive
32 | Cc1nc(N2CCCCCC2)c2ccccc2n1 | inactive
33 | COc1ccc(-c2nc3cnccn3c2NCc2ccccc2)cc1SC1CCCCC1 | inactive
34 | COc1cccc(N2[C@@H](CC(C)=O)c3ccc(/C=C/C(C)=O)cc3S2(=O)=O)c1 | 35.5 µM (active)
35 | O=C(c1ccc([N+](=O)[O-])cc1)N1CCC(n2nnc3cc(F)ccc32)CC1 | inactive
36 | CNC(=O)/C(C#N)=C/c1c(N2CCN(c3ccccc3)CC2)nc2c(C)cccn2c1=O | inactive
37 | COc1ccc(N2CC(C(=O)N[C@@H](C)C(=O)NCc3ccccc3OC)CC2=O)cc1 (some centres not stated) | inactive
38 | C[C@H]1CCCCO[C@@H](CN(C)S(=O)(=O)c2ccc(Cl)cc2)[C@@H](C)CN([C@@H](C)CO)C(=O)c2cc(NS(=O)(=O)c3ccccc3)ccc2O1 | 31.6 µM (active)
39 | CCN1C(=O)c2cccc3c(S(=O)(=O)N4CCC(C)CC4)ccc1c23 | inactive
40 | CN(C)c1ccc(/C=C/c2nc3ccccc3s2)cc1 | inactive
41 | Cc1cccc(-c2nnc(SCc3cc(=O)c4c(C)cc(C)cc4[nH]3)[nH]2)c1 | 39.8 µM (active)
42 | COc1cc(/C=C(\C#N)c2nc3cc(C)ccc3[nH]2)ccc1OC(C)C | inactive
43 | N#Cc1cccc(Cn2cc(C(F)(F)F)ccc2=O)c1 | inactive
44 | CCn1c(=N)c(C(=O)NCC2CCCO2)cc2c(=O)n3cc(C)ccc3nc21 (configuration not stated) | inactive
45 | Cc1ccc(S(=O)(=O)N2CCN(C(=O)c3cc(S(=O)(=O)N4CCOCC4)c(Cl)cc3Cl)CC2)cc1 | inactive
46 | CN(/N=C/c1cc(Cl)cc(Cl)c1O)C(=S)NC(C)(C)C | inactive

Row | Structure (SMILES) | Potency
47 | CC(=O)O[C@@H]1C[C@H]2C(C)(C)C(=O)C=C[C@]2(C)[C@H]2CC[C@@]3(C)[C@H](c4ccoc4)OC(=O)[C@H]4O[C@]43[C@@]21C | 31.6 µM (active)
48 | Cc1ccc2nc(-c3ccc(NS(=O)(=O)c4c(C)n(C)c(=O)n(C)c4=O)cc3)sc2c1 | inactive
49 | CC(=O)Oc1ccc(OC(C)=O)c(SCCCCCCl)c1 | inactive
50 | O=C(N/N=C\c1c(O)ccc2ccccc12)c1cncc(Br)c1 | inactive
51 | COc1cccc2c1C(=O)c1c(O)c3c(c(O)c1C2=O)C[C@@](O)(C(=O)CO)C[C@@H]3O[C@H]1C[C@H](N)[C@@H](O)[C@H](C)O1 | 8.91 µM (active)
52 | Cc1cc(/C=C2\NC(=S)NC2=O)c(C)n1-c1cccnc1 | inactive
53 | Cc1cccc(-n2cnc(C(=O)N3CCN(C)CC3)c2)n1 | inactive
54 | C=CC(=O)/N=c1\sc2ccccc2n1-c1ccccc1 | 37.7 µM (active)
55 | CN(C)C(=O)c1cccc(-c2cnc3c(NC=O)cc(-c4cccc(C(F)(F)F)c4)cn23)c1 | 39.8 µM (active)
56 | C[n+]1c(-c2ccccc2)cc2c(=Cc3ccccc3)c3ccccc3n21 | 23.8 µM (active)
57 | Oc1c(Cl)cc(Cl)cc1/C=N/c1nc[nH]n1 | inactive
58 | COC(=O)c1cc(=O)n(CCc2ccccc2F)/c(=N/c2ccc(F)c(Cl)c2)s1 | 33.6 µM (active)
59 | Cc1ccc(C(=O)OCC(=O)NCc2ccco2)cc1C | inactive
60 | COc1ccc(-n2nc(C(=O)NCC(=O)Nc3ccc(F)cc3)c3ccccc3c2=O)cc1 | inactive
61 | CC(C)(C)OC(=O)N1CCCN(C(=O)Nc2cccc(Cl)c2)CC1 | inactive
62 | CC(C)CN=C(S)N1CCN(c2nc3ccccc3s2)CC1 | inactive
63 | Cc1cc(NC(=O)CSc2nc3c(cc2C#N)CCCC3)no1 | inactive
64 | COc1ccc2oc3cc(NCCN(C)C)ccc3c(=O)c2c1 | inactive
65 | N#CC(=C(O)COC(=O)CCC1CCCCC1)c1nc2ccccc2[nH]1 | 39.8 µM (active)
66 | Cc1ccc(C2C=C(c3ccccc3OC(F)F)Nc3ncnn32)cc1 (configuration not stated) | inactive
67 | CN1CCN(C(=O)CCN2C(=O)/C(=C\c3ccc(F)cc3)SC2=S)CC1 | 39.8 µM (active)
68 | COc1ccc(/C=C2\Oc3cc(OCC(=O)N4CCC(C(=O)O)CC4)ccc3C2=O)c(OC)c1 | inactive
69 | Nc1ncn([C@H]2O[C@@H](CO)[C@@H](O)[C@@H]2O)c(=O)n1 | 5.01 µM (active)

Row | Structure (SMILES) | Potency
70 | Cc1cccnc1Nc1nc(-c2ccccn2)cs1 | 0.794 µM (active)
71 | CCOC(=O)c1sc(-c2ccc(C(F)(F)F)cc2)nc1O | inactive
72 | CCOc1ccccc1NC(=O)CCS(=O)(=O)c1ccc(OC)cc1 | inactive
73 | O=c1oc2ccc(Br)cc2cc1S(=O)(=O)c1ccc(F)cc1 | inactive
74 | Cc1cccc(Nc2nc(-c3ccccc3)c(C(=O)Nc3cccnc3)s2)c1 | inactive
75 | CCC1CSC(Nc2ccc(C(=O)/C=C/c3ccc(OC)c(OC)c3)cc2)=N1 (configuration not stated) | 39.8 µM (active)
76 | CCc1ccc(OCC(=O)NC(N=C(S)Nc2ccc(Cl)cc2)C(Cl)(Cl)Cl)cc1 (configuration not stated) | 39.8 µM (active)
77 | CCCCCCn1c(=O)n2n(c1=O)[C@@H]1CN(S(=O)(=O)c3ccc(C)cc3)C[C@]1(O)[C@@H](OC(=O)NCC1CCCCC1)C2 | 31.6 µM (active)
78 | Cc1cccc(OCC2Cn3c(nc4c3c(=O)[nH]c(=O)n4C)O2)c1 (configuration not stated) | inactive
79 | Cc1nn(Cc2ccc(Cl)cc2Cl)c(C)c1NC(=O)CCl | 25.1 µM (active)
80 | Cc1ccc(/N=c2\oc3cc(O)ccc3cc2C(N)=O)cc1 | inactive
81 | CCN(CC)c1ccc(C(=O)N/N=C/c2ccc(N3CCOCC3)cc2)cc1 | inactive
82 | COc1ccc(Br)cc1CN(C)CC(=O)NCc1ccc(F)cc1 | inactive
83 | C=CCNC(=O)/C(C#N)=C/c1c(N2CCN(c3cccc(Cl)c3)CC2)nc2c(C)cccn2c1=O | inactive
84 | c1ccc(CN2CCN(CCCNc3ccc4nnc(-c5ccccc5)n4n3)CC2)cc1 | 22.4 µM (active)
85 | CCOC(=O)CNc1c(-c2ccc(Cl)cc2)nc2cnccn12 | inactive
86 | CC(C)CN(C(=O)CN1CCCCCC1)c1c(N)n(CC(C)C)c(=O)[nH]c1=O | inactive
87 | COCCNC(=O)c1c(N)n(CCC2=CCCCC2)c2nc3ccccc3nc12 | inactive
88 | COc1ccccc1NC(=O)CCC(=O)OC(C)C(=O)c1ccccc1 (configuration not stated) | inactive
89 | COc1ccc(CN(C)CC(O)COc2ccc(-c3ccccc3)cc2)cc1OC (configuration not stated) | 11.2 µM (active)
90 | CN1CCN(/N=C/c2ccc(-c3ccc([N+](=O)[O-])cc3Cl)o2)CC1 | inactive
91 | O=[N+]([O-])c1ccc(-c2csc(N3CCCCCC3)n2)cc1 | inactive
92 | OC(c1ccccc1)(c1ccccc1)C1CCN(CCCOc2cccc(OC(F)(F)F)c2)CC1 | 35.5 µM (active)
